Key:
Test in all cases: log2 ratio of Biotin-Ahx-Ub-VS probe labelling (fragment/DMSO); higher = less target engagement (more negative = stronger competition), active = hit call of the paper (q ≤ 0.05, log2 ratio ≤ -1)
Settings in all cases: compound concentration: 200 uM; treatment time: 3 h
USP34 = USP34 (UniProt Q70CQ2)
Procedure, shortened: (§1)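 HEK293T lysate (495 µg per sample, in Tris/CHAPS/IGEPAL buffer with protease inhibitors) was treated in triplicate with fragment at 200 µM or with DMSO for 3 h. It was then treated with Biotin-Ahx-Ub-VS (0.5 µM final) for 1 h. Labelled DUBs were NeutrAvidin-enriched, digested with LysC and trypsin, and run by diaPASEF LC-MS/MS. Spectronaut label-free quantities were global-median-normalised. Values are average log2 ratios fragment/DMSO by unpaired t-test, using proteins with ≥2 unique peptides.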

USP36 = biological target: T1, USP36 (UniProt Q9P275)
T1 sequence (whole entry): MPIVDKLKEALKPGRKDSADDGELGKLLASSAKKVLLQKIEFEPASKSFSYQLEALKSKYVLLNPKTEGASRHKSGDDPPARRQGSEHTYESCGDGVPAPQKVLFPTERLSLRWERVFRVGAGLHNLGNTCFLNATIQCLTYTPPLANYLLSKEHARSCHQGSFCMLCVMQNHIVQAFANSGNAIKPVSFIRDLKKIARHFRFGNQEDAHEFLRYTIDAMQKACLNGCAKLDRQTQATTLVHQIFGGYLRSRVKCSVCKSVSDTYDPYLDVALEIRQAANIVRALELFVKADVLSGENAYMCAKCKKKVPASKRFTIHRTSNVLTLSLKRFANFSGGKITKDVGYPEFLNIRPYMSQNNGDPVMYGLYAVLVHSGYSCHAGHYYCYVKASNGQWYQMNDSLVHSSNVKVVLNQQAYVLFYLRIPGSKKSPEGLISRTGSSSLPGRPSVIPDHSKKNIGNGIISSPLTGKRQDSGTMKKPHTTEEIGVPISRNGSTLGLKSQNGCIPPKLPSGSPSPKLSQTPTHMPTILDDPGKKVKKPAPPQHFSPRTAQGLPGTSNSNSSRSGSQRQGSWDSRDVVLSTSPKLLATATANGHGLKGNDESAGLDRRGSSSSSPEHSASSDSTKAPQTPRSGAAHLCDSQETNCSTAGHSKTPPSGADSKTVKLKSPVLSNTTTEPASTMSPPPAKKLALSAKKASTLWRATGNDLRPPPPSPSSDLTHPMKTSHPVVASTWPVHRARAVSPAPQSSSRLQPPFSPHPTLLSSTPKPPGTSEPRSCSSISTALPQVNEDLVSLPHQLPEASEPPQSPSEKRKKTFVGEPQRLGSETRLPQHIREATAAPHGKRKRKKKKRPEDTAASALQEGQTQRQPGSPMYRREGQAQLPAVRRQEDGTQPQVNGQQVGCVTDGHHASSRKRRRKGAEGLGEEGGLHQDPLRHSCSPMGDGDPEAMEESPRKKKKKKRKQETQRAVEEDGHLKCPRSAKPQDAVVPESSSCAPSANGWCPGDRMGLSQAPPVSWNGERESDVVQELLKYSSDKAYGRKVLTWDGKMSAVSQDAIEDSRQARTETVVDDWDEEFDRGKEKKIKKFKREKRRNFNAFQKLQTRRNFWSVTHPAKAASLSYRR
Procedure, shortened: as §1

USP38 = biological target: T2, USP38 (UniProt Q8NB14)
T2 sequence (whole entry): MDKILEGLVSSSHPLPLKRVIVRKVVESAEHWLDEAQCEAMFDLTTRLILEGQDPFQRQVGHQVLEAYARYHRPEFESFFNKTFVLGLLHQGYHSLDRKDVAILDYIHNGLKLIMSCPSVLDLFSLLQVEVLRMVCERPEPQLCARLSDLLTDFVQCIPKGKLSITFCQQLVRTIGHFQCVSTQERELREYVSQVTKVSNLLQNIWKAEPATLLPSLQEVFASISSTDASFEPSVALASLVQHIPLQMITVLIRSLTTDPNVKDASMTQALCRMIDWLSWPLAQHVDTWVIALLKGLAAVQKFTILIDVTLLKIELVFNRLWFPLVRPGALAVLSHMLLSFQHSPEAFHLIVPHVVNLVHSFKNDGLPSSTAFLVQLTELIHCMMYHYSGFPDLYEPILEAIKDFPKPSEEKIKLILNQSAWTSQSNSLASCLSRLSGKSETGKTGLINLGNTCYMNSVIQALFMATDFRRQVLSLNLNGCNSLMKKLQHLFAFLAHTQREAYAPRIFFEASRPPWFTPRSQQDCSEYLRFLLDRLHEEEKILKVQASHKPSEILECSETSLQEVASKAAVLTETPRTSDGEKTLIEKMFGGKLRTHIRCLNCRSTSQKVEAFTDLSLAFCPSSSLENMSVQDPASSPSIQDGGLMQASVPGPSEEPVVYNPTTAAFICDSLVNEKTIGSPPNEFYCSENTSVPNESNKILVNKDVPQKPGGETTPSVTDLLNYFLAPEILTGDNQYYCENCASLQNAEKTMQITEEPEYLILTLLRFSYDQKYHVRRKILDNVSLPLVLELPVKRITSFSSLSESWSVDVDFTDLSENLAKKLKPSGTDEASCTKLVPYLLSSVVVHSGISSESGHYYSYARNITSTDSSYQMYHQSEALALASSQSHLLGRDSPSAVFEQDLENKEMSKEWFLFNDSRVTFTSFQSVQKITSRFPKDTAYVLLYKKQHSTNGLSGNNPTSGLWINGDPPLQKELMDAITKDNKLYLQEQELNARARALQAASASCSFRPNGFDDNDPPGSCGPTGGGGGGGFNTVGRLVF
Procedure, shortened: as §1

USP39 = biological target: T3, USP39 (UniProt Q53GS9)
T3 sequence (whole entry): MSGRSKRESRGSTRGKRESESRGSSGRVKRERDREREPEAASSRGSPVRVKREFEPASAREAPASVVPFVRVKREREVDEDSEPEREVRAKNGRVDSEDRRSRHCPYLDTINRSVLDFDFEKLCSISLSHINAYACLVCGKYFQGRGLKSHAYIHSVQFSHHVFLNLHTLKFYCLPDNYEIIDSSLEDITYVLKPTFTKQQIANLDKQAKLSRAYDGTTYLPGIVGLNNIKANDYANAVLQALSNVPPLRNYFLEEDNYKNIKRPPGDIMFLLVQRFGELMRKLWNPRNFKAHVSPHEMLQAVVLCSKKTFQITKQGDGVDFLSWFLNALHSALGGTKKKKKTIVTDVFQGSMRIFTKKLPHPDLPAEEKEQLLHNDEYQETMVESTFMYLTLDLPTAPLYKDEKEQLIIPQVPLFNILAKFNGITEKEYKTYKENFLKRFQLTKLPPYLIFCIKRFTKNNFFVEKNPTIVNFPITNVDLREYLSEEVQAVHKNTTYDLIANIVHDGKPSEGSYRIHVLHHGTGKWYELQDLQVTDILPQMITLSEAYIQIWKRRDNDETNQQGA
Procedure, shortened: as §1

USP4 = biological target: T4, USP4 (UniProt Q13107)
T4 sequence (whole entry): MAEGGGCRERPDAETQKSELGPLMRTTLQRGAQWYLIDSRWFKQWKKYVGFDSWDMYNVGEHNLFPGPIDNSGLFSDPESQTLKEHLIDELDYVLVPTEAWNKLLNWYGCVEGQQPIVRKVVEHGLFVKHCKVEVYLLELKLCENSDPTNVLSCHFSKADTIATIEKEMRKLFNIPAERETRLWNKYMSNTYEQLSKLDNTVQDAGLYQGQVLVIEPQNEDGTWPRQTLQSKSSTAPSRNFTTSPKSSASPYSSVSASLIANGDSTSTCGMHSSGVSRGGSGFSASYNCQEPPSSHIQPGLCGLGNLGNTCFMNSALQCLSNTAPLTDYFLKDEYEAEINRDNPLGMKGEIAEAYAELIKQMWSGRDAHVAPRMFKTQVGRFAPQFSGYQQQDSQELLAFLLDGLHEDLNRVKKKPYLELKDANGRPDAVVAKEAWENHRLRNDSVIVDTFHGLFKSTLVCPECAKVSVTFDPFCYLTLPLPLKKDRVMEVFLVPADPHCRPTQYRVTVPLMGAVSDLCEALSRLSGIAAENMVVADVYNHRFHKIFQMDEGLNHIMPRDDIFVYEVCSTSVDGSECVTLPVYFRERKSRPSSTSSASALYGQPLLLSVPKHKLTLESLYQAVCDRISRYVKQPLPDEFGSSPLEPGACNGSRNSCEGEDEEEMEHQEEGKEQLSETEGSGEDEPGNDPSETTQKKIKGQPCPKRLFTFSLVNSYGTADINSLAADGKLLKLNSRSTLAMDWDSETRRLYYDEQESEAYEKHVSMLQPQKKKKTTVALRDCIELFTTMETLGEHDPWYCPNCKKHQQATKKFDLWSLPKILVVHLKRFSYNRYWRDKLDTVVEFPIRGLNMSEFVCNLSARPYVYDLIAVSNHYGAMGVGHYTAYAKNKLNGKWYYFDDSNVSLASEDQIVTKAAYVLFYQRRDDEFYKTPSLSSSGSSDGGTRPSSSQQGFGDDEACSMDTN
Procedure, shortened: as §1

Measured: log2 ratio of Biotin-Ahx-Ub-VS probe labelling

Chain of USP34 (Q70CQ2 whole entry, the tested form may be a part): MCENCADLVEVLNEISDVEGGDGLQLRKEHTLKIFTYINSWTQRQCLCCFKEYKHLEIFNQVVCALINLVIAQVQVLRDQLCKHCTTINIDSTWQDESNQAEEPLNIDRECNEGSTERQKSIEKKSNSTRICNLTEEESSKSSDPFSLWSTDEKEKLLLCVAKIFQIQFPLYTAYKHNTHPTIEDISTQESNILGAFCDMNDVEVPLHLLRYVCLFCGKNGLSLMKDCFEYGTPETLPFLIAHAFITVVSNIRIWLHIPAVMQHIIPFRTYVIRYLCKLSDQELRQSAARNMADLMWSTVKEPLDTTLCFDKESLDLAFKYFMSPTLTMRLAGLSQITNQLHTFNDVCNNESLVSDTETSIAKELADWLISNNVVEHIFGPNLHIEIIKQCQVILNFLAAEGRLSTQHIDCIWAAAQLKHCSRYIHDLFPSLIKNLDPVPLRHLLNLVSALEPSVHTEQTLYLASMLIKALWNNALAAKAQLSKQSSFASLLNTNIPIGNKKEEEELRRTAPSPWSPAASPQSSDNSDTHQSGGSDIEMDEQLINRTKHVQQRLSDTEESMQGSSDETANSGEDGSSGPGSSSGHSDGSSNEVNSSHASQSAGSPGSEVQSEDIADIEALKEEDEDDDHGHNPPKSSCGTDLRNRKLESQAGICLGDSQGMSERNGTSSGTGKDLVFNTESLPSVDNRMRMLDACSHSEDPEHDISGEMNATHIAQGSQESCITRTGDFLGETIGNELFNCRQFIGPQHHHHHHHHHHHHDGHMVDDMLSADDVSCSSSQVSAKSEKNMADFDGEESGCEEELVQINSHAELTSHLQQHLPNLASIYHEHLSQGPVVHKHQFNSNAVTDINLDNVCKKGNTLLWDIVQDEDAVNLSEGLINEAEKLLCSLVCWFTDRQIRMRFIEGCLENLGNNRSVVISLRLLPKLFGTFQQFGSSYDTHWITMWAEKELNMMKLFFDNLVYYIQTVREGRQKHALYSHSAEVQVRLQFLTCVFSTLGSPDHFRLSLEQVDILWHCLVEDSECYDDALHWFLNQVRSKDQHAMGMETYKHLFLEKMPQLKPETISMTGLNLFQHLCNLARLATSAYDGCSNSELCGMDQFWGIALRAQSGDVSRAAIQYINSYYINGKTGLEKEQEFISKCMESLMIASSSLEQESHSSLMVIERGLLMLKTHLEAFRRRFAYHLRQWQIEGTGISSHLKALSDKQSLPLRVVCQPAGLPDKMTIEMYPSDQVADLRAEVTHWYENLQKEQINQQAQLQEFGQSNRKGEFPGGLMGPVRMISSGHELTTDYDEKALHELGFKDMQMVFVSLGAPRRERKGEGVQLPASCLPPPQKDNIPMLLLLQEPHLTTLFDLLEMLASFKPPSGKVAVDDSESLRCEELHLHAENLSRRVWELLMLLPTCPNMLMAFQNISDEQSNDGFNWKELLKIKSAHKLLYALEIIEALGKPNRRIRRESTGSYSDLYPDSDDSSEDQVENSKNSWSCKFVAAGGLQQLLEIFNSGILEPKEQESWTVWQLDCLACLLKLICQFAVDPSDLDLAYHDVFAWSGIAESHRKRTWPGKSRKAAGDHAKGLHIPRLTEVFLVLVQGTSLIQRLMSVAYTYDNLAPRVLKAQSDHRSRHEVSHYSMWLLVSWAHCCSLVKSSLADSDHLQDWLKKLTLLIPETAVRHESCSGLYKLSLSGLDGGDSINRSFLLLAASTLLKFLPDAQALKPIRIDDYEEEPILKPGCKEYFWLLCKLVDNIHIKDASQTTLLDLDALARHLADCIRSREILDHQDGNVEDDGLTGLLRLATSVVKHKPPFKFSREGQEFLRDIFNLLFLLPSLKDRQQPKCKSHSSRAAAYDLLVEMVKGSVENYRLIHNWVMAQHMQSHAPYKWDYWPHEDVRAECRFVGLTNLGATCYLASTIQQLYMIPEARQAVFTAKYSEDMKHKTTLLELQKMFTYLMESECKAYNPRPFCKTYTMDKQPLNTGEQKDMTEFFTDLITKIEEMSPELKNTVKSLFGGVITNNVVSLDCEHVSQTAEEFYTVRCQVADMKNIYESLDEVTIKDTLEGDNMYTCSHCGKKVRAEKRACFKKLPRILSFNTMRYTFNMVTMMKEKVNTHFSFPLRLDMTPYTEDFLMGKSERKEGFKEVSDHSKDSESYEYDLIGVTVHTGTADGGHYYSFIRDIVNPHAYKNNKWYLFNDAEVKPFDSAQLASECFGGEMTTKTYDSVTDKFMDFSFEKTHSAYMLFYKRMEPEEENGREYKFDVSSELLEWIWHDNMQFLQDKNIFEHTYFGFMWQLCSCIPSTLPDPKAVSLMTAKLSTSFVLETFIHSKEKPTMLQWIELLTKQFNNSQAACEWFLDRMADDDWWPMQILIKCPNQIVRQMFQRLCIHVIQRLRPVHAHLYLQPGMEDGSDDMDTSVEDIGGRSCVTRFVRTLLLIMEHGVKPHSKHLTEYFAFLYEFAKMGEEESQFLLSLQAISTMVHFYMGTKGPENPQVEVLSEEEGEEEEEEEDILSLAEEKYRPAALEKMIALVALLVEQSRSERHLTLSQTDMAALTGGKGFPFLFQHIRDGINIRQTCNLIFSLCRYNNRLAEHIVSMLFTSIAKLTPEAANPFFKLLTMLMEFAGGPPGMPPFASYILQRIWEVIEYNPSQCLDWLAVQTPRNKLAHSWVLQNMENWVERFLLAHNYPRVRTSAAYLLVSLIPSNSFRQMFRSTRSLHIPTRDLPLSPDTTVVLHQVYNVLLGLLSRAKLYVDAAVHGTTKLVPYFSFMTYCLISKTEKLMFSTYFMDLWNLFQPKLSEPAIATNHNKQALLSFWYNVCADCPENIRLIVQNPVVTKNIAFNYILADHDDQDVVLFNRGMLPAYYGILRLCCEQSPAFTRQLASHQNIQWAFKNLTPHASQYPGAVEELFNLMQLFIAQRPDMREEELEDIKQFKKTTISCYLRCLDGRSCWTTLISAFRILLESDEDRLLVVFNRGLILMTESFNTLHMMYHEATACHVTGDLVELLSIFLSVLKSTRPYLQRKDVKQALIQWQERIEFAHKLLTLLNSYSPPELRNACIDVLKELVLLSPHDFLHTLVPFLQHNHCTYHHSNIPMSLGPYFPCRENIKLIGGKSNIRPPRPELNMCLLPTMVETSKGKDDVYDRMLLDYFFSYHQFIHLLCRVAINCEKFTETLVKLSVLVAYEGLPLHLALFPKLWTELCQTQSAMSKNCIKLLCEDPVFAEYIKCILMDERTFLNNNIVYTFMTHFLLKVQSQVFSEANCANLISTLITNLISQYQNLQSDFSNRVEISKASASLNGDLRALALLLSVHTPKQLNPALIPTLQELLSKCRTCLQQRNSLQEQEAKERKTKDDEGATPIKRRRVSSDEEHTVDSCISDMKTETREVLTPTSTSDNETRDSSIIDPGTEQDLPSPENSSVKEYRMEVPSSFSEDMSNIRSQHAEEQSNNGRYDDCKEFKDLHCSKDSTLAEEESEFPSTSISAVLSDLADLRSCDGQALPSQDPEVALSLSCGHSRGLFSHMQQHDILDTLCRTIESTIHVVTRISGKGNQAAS

O=C(CCl)N1CCN(c2nc3ccccc3o2)CC1
inactive: USP34 -0.0431 | USP36 -0.047 | USP38 -0.41 | USP39 -0.00936 | USP4 -0.445

From the supplement of paper PMC11732987, “Enantioselective OTUD7B fragment discovery through chemoproteomics screening and high-throughput optimisation” (Communications Chemistry, 2025)
